# Measurements: PubChem BioAssay AID1494157 (National Center for Advancing Translational Sciences (NCATS), 2020)
# Results filed as inconclusive are left out. Unmarked numbers belong to inactive results. Activity calls are given as the source filed them. Calls follow the shape of the full dose curve.
# Assay: Confirmatory qHTS for inhibitors of MERS-S pseudo-typed particle cell entry
# Details: MERS-S pseudotyped particle entry, luciferase reporter; series mostly up to 57.1 µM; activity change, negative = inhibition: at the top concentration
Structure (SMILES),Potency,"activity change, negative = inhibition"
COc1cccc2c1C(=O)c1c(O)c3c(c(O)c1C2=O)C[C@@](O)(C(C)=O)C[C@@H]3O[C@H]1C[C@H](N)[C@H](O)[C@H](C)O1,3.83 µM (active),–
CN1CCC(=C2c3ccccc3C=Cc3ccccc32)CC1,19.2 µM (active),–
CCCCc1oc2ccccc2c1C(=O)c1cc(I)c(OCCN(CC)CC)c(I)c1,10.8 µM (active),–
CN(C)CCOC(c1ccccc1)c1ccc(Br)cc1 (centres undefined),17.1 µM (active),–
COC(=O)C[C@](O)(CCCC(C)(C)O)C(=O)O[C@@H]1C(OC)=C[C@]23CCCN2CCc2cc4c(cc2[C@H]13)OCO4,0.607 µM (active),–
CCN1CCN(Cc2ccc(Nc3ncc(F)c(-c4cc(F)c5nc(C)n(C(C)C)c5c4)n3)nc2)CC1,0.482 µM (active),–
Cc1cc(-n2c(=O)[nH]c(=O)n(C)c2=O)ccc1Oc1ccc(S(=O)(=O)C(F)(F)F)cc1,6.81 µM (active),–
Cc1cn([C@H]2C[C@H](N=[N+]=[N-])[C@@H](CO)O2)c(=O)[nH]c1=O,0.242 µM (active),–
C=CC(=O)Nc1cc(Nc2nccc(-c3cn(C)c4ccccc34)n2)c(OC)cc1N(C)CCN(C)C,6.81 µM (active),–
COc1cc2c(cc1Cc1cccc(Cl)c1F)c(=O)c(C(=O)O)cn2[C@H](CO)C(C)C,0.304 µM (active),–
COc1cc2nccc(Oc3ccc(NC(=O)NC4CC4)c(Cl)c3)c2cc1C(N)=O,17.1 µM (active),–
C[n+]1c2cc(N)ccc2cc2ccc(N)cc21 (tested in a mixture with another compound),1.92 µM (active),–
CCc1c2c(nc3ccc(OC(=O)N4CCC(N5CCCCC5)CC4)cc13)-c1cc3c(c(=O)n1C2)COC(=O)[C@]3(O)CC,15.2 µM (active),–
Cc1nnc2n1-c1sc(CCc3ccc(CC(C)C)cc3)cc1C(c1ccccc1Cl)=NC2C (centres undefined),27.1 µM (active),–
CNCCCC12CCC(c3ccccc31)c1ccccc12,21.5 µM (active),–
Oc1c(Cl)cc(Cl)c(Cl)c1Cc1c(O)c(Cl)cc(Cl)c1Cl,0.857 µM (active),–
COc1cc(NS(C)(=O)=O)ccc1Nc1c2ccccc2nc2ccccc12,1.36 µM (active),–
COc1cccc2c1C(=O)c1c(O)c3c(c(O)c1C2=O)C[C@@](O)(C(=O)CO)C[C@@H]3O[C@H]1C[C@H](N)[C@H](OC2CCCCO2)[C@H](C)O1 (some centres undefined),–,-19.3%
CCn1cc(C(=O)O)c(=O)c2cc(F)c(N3CCNC(C)C3)c(F)c21 (centres undefined),–,0%
OCCN1CCN(CC/C=C2/c3ccccc3Sc3ccc(C(F)(F)F)cc32)CC1,12.1 µM (active),–
CCN(CC)CCNC(=O)c1c(C)[nH]c(/C=C2\C(=O)Nc3ccc(F)cc32)c1C,4.29 µM (active),–
CN1CCN(CCC=C2c3ccccc3Sc3ccc(S(=O)(=O)N(C)C)cc32)CC1,6.07 µM (active),–
Cc1oncc1C(=O)Nc1ccc(C(F)(F)F)cc1,–,0%
Cc1ccc(NC(=O)c2ccc(CN3CCN(C)CC3)cc2)cc1Nc1nccc(-c2cccnc2)n1,13.6 µM (active),–
C[C@@H]1CCO[C@H]2Cn3cc(C(=O)NCc4ccc(F)cc4F)c(=O)c(O)c3C(=O)N12,0.0043 µM (active),–
CC(=O)N1CCN(c2ccc(OC[C@H]3CO[C@](Cn4ccnc4)(c4ccc(Cl)cc4Cl)O3)cc2)CC1,7.64 µM (active),–
Cc1nn(C)c2c1C(c1ccccc1F)=NCC(=O)N2C,10.8 µM (active),–
O=c1[nH]c(=O)n([C@H]2C[C@H](O)[C@@H](CO)O2)cc1C(F)(F)F,6.81 µM (active),–
C/C=C(/C)C(=O)O[C@H]1C(C)=CC23C(=O)C(C=C(CO)[C@@H](O)[C@]12O)[C@H]1[C@@H](C[C@H]3C)C1(C)C (some centres undefined),–,-20.2%
